About 79,000 compounds went through this panel and 15% of them were active in at least one assay; those are over-represented in the sample as a whole. Rule as the data show it: active = growth inhibition above about 70%; inactive = the rest.
Experiments:
[1] = NCI Yeast Anticancer Drug Screen. Data for the rad50 strain (AID 155);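 also: 0% = growth of vehicle-only cultures of the same strain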; conditions: S. cerevisiae rad50 strain growth inhibition; at 50.0 µM; active compounds read high
Method in brief: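 Vehicle-treated cultures provide the reference for the growth inhibition reported for compound-exposed, repair-deficient yeast.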

[2] = NCI Yeast Anticancer Drug Screen. Data for the mec2-1 strain (AID 157); conditions: S. cerevisiae mec2-1 strain, at 50.0 µM, active compounds read high
Method in brief: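 Mutant yeast (mec2-1) grown with compound; growth inhibition relative to vehicle control reported.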

[3] = NCI Yeast Anticancer Drug Screen. Data for the sgs1 mgt1 strain (AID 161);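 also: 0% = growth of cultures given vehicle only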; conditions: S. cerevisiae sgs1 mgt1 strain, at 50.0 µM, active compounds read high
Method in brief: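 Yeast cells carrying a defined DNA-repair defect were exposed to test compounds. Growth inhibition was measured relative to vehicle-treated controls.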

[4] = NCI Yeast Anticancer Drug Screen. Data for the cln2 rad14 strain (AID 165);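 also: 0% = growth equal to vehicle treated cultures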; conditions: S. cerevisiae cln2 rad14 strain, at 50.0 µM, active compounds read high
Method in brief: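 Readout is yeast growth inhibition versus vehicle-treated controls, using a strain with cln2 and rad14 alterations exposed to compound.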

[5] = NCI Yeast Anticancer Drug Screen. Data for the bub3 strain (AID 167); conditions: S. cerevisiae bub3 mutant strain, at 50.0 µM, active compounds read high
Method in brief: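 Mutant yeast screening strain plus compound; vehicle-treated cultures serve as the 0% inhibition reference.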

[6] = NCI Yeast Anticancer Drug Screen. Data for the mlh1 rad18 strain (AID 175); conditions: S. cerevisiae mlh1 rad18 strain growth inhibition; at 50.0 µM; active compounds read high
Method in brief: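 Genetically defined yeast (DNA repair-deficient) exposed to compounds; growth inhibition determined relative to vehicle.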

Measured: growth inhibition

COc1ccc(NC(=S)N=Nc2c(O)[nH]c3ccccc23)cc1
inactive: [1] -43.2% | [2] -50% | [3] -33.9% | [4] -13.8% | [5] -41.4% | [6] -30.6%

COC(=O)c1cc2c(cc1CC(Cc1ccc3c(c1)CCC3)C(=O)OC)CCC2 (centres undefined)
inactive: [1] 27.9% | [2] 1.25% | [3] -21.6% | [4] -34.1% | [5] 3.95% | [6] -4.65%

O=C(c1cccc(C(=O)N(c2ccccc2)C2CCCCC2)c1)N(c1ccccc1)C1CCCCC1
inactive: [1] -2.65% | [2] -6.35% | [3] -1.55% | [4] -6.65% | [5] -1.3% | [6] -27.9%

O=C1c2c(-c3ccccc3)ccc(-c3ccccc3)c2C(=O)c2c(-c3ccccc3)ccc(-c3ccccc3)c21
inactive: [1] -4.4% | [2] -3.4% | [3] 2.3% | [4] -6.8% | [5] -2.6% | [6] -13.6%

Reference: PubChem BioAssay (NCI)
